This excerpt belongs to a sample that is enriched for hits.
IDE exosite inh: insulin-degrading enzyme (human) exo-site inhibition; P14735; purified IDE, FL-6b probe fluorescence polarization; active compounds read low; z-score at 20 µM; 17,000 tested, 6.3% active;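 active = z-score of -3 or lower, meaning strong loss of probe binding signal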;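 note: His-tagged human IDE residues 42-1019 made in E. coli with 30 nM FL-6b probe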
The depositor's hits bear a star; ! = not confirmed by another sample.

O=C(C1CCOCC1)N1CC(=O)N2[C@H](CO)[C@@H](c3ccc(C#CCc4ccccc4)cc3)[C@@H]2C1 was read as IDE exosite inh -0.28.
`COc1ccc2c3c(n(C)c2c1)[C@@H](CO)N(S(=O)(=O)c1cn(C)cn1)CC31CCN(C)CC1` gave IDE exosite inh -0.19.
`COc1cccc(-c2ccc([C@H]3[C@H](CO)N4C(=O)CN(C(=O)C5CCCCC5)C[C@@H]34)cc2)c1` gave IDE exosite inh -5.6*.
For COc1ccc(C#Cc2ccc([C@H]3[C@H]4CN(C)CCCCN4[C@H]3CO)cc2)cc1 the results were IDE exosite inh -0.084.
Screening CN(C)c1ccc2c(c1)[C@@H]1C[C@@H](CC(=O)NC3CCCCC3)O[C@@H](CO)[C@@H]1O2 returned IDE exosite inh -0.84.
Screening Cc1ccccc1-c1ccc([C@H]2[C@@H](CO)N3C(=O)CN(C(=O)Nc4ccc(F)cc4)C[C@H]23)cc1 returned IDE exosite inh -21*.
Screening COc1ccc2c3c(n(C)c2c1)[C@H](CO)N(S(C)(=O)=O)CC31CN(CC2CCOCC2)C1 returned IDE exosite inh 0.058.
Screening O=C(CN1CCOCC1)N1CCCCN2[C@H](C1)[C@H](c1ccc(/C=C/c3ccccc3)cc1)[C@@H]2CO returned IDE exosite inh -8.2*.
For C[C@H]1CN([C@@H](C)CO)C(=O)c2cc(NC(=O)CCCN(C)C)ccc2O[C@@H]1CN(C)Cc1ccc(Cl)c(Cl)c1 the results were IDE exosite inh -0.0043.
For O=C1CN(S(=O)(=O)Cc2ccccc2)C[C@H]2[C@@H](c3ccc(C#Cc4ccc(F)cc4)cc3)[C@@H](CO)N12 the results were IDE exosite inh -1.4.
For COc1ccc(CNC(=O)C[C@H]2C=C[C@H](NC(=O)c3cccc(F)c3)[C@@H](CO)O2)cc1 the results were IDE exosite inh -0.58.
COc1cccc(-c2ccc([C@@H]3[C@@H](C#N)N(C(=O)Cc4ccccc4)[C@@H]3CO)cc2)c1 was read as IDE exosite inh -5.3*.
`O=C(c1ccccc1)N1CC(=O)N2[C@@H](CO)[C@@H](c3ccc(C#CC4CC4)cc3)[C@@H]2C1` gave IDE exosite inh 1.
For O=C(C[C@@H]1CC[C@@H]2[C@H](COC[C@@H](O)CN2C(=O)Nc2ccc(F)cc2)O1)NC1CCC1 the results were IDE exosite inh -0.083.
O=C(c1ccncc1)N1CCCCN2[C@H](C1)[C@H](c1ccc(-c3ccccc3)cc1)[C@@H]2CO was read as IDE exosite inh 1.9.
O=C(C[C@H]1CC[C@@H]2[C@H](COC[C@H](O)CN2CC2CCOCC2)O1)NCC1CCCCC1 was read as IDE exosite inh 1.2.
`CC(C)CC#Cc1ccc([C@H]2[C@H]3CN(C(=O)Nc4ccc(F)cc4)CC(=O)N3[C@H]2CO)cc1` gave IDE exosite inh 4.2.
For COc1cccc(C#Cc2ccc([C@@H]3[C@H](CO)N4C(=O)CN(C(=O)c5ccncc5)C[C@@H]34)cc2)c1 the results were IDE exosite inh -5.1*.
Screening COc1ccc(C#Cc2cnc3c(c2)C(=O)N([C@H](C)CO)C[C@H](C)[C@H](CN(C)Cc2cccc(C)c2)O3)cc1OC returned IDE exosite inh -1.6.
For CCC(=O)N1CC(=O)N2[C@@H](CO)[C@@H](c3ccc(C#Cc4cccc(F)c4)cc3)[C@@H]2C1 the results were IDE exosite inh -4.1*.
Cc1ccccc1-c1ccc([C@H]2[C@H](CO)N3CCCCN(C(=O)c4cccnc4)C[C@@H]23)cc1 was read as IDE exosite inh -3.9*.
O=C(NCC[C@H]1CC[C@H](NC(=O)c2ccncc2)[C@@H](CO)O1)Nc1ccc(Cl)cc1 was read as IDE exosite inh 0.52.
`OC[C@@H]1[C@@H](c2ccc(C#Cc3ccccc3)cc2)[C@H]2CN(Cc3cncnc3)CCCCN12` gave IDE exosite inh 0.19.
Screening COc1cccc(C#Cc2ccc([C@@H]3[C@@H](CO)N4C(=O)CN(S(=O)(=O)c5ccccc5C)C[C@@H]34)cc2)c1 returned IDE exosite inh 0.34.
CO[C@@H](CN(C)C(=O)C1CCOCC1)[C@H](C)CN([C@@H](C)CO)S(=O)(=O)c1ccccc1 was read as IDE exosite inh 0.34.
COCC#Cc1ccc([C@@H]2[C@@H](CO)N3CCCCN(C(=O)COC)C[C@H]23)cc1 was read as IDE exosite inh 1.
COc1ccccc1S(=O)(=O)N1C[C@@H]2N[C@H](C1)C2c1ccc(-c2ccccc2C)cc1 (some centres not stated) was read as IDE exosite inh -7.9*!.
For CCCNC(=O)N1CC(=O)N2[C@H](CO)[C@@H](c3ccc(C#Cc4cccc(F)c4)cc3)[C@H]2C1 the results were IDE exosite inh -3.7*.
`CN1C(=O)c2cc(NC(=O)Nc3ccc(Cl)cc3)ccc2OC[C@@H]2O[C@H](CC(=O)NCCN3CCCCC3)CC[C@@H]21` gave IDE exosite inh 1.
Screening COc1ccccc1NC(=O)N1CCCCN2[C@@H](CO)[C@H](c3ccc(-c4cccc(C)c4)cc3)[C@@H]2C1 returned IDE exosite inh -2.8.
For CO[C@@H]1CN(C)C(=O)c2cc(NC(=O)C3CC3)ccc2OC[C@@H](C)N(Cc2cc(F)ccc2F)C[C@@H]1C the results were IDE exosite inh -1.2.
COCC(=O)N1[C@H](CO)[C@H]2c3ccccc3N(C(=O)c3cccnc3)C[C@H]21 was read as IDE exosite inh -0.58.
`C/C=C/c1ccc([C@@H]2[C@@H](CN(CC)C(C)=O)N(S(C)(=O)=O)[C@H]2CO)cc1` gave IDE exosite inh 0.33.
`O=S(=O)(c1cccc(F)c1)N1[C@@H]2CNC[C@H]1C2c1ccc(-c2ccccc2F)cc1` (some centres not stated) gave IDE exosite inh -1.1.
O=S(=O)(NC[C@@H]1[C@@H](c2ccccc2)[C@H](CO)N1CC1CC1)c1ccccc1 was read as IDE exosite inh -1.1.
For CO[C@@H]1CN(C)C(=O)c2cc(NC(=O)c3ccc(F)cc3)ccc2OC[C@@H](C)N(C(=O)CC2CC2)C[C@H]1C the results were IDE exosite inh 2.5.
Screening COc1ccccc1C#Cc1ccc([C@@H]2[C@@H](C#N)N(C(=O)C3CC3)[C@@H]2CO)cc1 returned IDE exosite inh -6.4*.
Screening COc1cccc(-c2ccc([C@H]3[C@H](CO)N4CCCCN(C(=O)NC(C)C)C[C@@H]34)cc2)c1 returned IDE exosite inh -12*.
Screening COc1ccc(NC(=O)N2CC(=O)N3[C@@H](CO)[C@H](c4ccc(-c5ccc(C)cc5)cc4)[C@@H]3C2)cc1 returned IDE exosite inh -0.76.
Cn1cnc(S(=O)(=O)N2CCCCN3[C@H](CO)[C@H](c4ccc(-c5ccccc5)cc4)[C@@H]3C2)c1 was read as IDE exosite inh 1.9.
Screening OC[C@@H]1[C@H](c2ccc(-c3ccc(F)cc3)cc2)[C@H]2CN(Cc3cccnc3)CCCCN12 returned IDE exosite inh 1.2.
For Cc1ccc(-c2ccc([C@@H]3[C@@H](CO)N4C(=O)CN(C(=O)c5ccccc5)C[C@H]34)cc2)cc1 the results were IDE exosite inh 0.83.
For O=C1CN(S(=O)(=O)Cc2ccccc2)C[C@H]2[C@H](c3ccc(C#Cc4ccccc4)cc3)[C@@H](CO)N12 the results were IDE exosite inh 0.58.
`CC(=O)N1CC(=O)N2[C@@H](CO)[C@H](c3ccc(-c4ccc(C(=O)N(C)C)cc4)cc3)[C@@H]2C1` gave IDE exosite inh 4.6.
`C/C=C/c1ccc([C@@H]2[C@H]3CN(C(=O)CN(C)C)CCCCN3[C@H]2CO)cc1` gave IDE exosite inh 1.1.
`COc1cccc(-c2ccc([C@H]3[C@H](CO)N4C(=O)CN(C(=O)C5CCOCC5)C[C@@H]34)cc2)c1` gave IDE exosite inh -1.8.

Assay outcomes: PubChem BioAssay, Broad Institute
